# Measured values reported in the supplement of paper PMC7366291.
# Where a name gives a salt, the structure may show the parent alone.
# Tested on: Danio rerio Tg(wt1b:EGFP) embryo, pronephros
# Assay: fraction of imaged embryos annotated as normal kidney; higher = less nephrotoxic; extreme values may be limits of the assay
# Settings: 25 µM; exposure: 24-48 hpf
# Outline: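 The value given is the share of embryos in each treatment scored as having a normal kidney. To obtain it, dechorionated Tg(wt1b:EGFP) zebrafish embryos were treated from 24 to 48 hpf at 28.5°C with 25 μM compound in 0.5% DMSO, in 5 mM HEPES-buffered E3 with 0.003% PTU. Pronephroi were imaged by widefield fluorescence (470 nm, 10 z-slices), and every embryo was annotated by hand from maximum projections.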
row,Compound,fraction of imaged embryos annotated as normal kidney
1,CS(=O)(=O)c1ccc(C2=C(c3ccccc3)C(=O)OC2)cc1 [Rofecoxib],1
2,C[C@]12C=CC(=O)C=C1CC[C@@H]1[C@@H]2C(=O)C[C@@]2(C)[C@H]1CC[C@]2(O)C(=O)CO [Prednisone],0.833
3,CCOC(=O)c1ccc(OC(=O)CCCCCNC(=N)N)cc1 [Gabexate mesilate],0.8
4,Cc1cccc(Nc2ccccc2C(=O)O)c1C [Mefenamic acid],0
5,N#Cc1ccc(C(c2ccc(C#N)cc2)n2cncn2)cc1 [Letrozole],0.917
6,Cc1cccc(C)c1NC(=O)CN1CCN(CCCC(c2ccc(F)cc2)c2ccc(F)cc2)CC1 [Lidoflazine],0.167
7,CC(=O)OC[C@H]1O[C@@H]([S-])[C@H](OC(C)=O)[C@@H](OC(C)=O)[C@@H]1OC(C)=O.CCP(CC)CC.[Au+] [Auranofin],0.417
8,O=C(O)c1cccnc1 [Niacin],0.917
9,CCCOc1ccccc1-c1nc2[nH]nnc2c(=O)[nH]1 [Zaprinast],0.727
10,O=S(=O)(O)c1cc(O)ccc1O [Ethamsylate],0.917
11,CCCN(CCC)S(=O)(=O)c1ccc(C(=O)O)cc1 [Probenecid],0.833
12,C#C[C@]1(O)CC[C@H]2[C@@H]3CCc4cc(OC)ccc4[C@H]3CC[C@@]21C [Ethynylestradiol 3-methyl ether],0.833
13,CCN(CC)CCNC(=O)c1cc(Br)c(N)cc1OC [Bromopride],1
14,c1ccc(C2CN3CCSC3=N2)cc1 (centres undefined) [Tetramisole hydrochloride],0.75
15,C[C@H](CCC(=O)O)[C@H]1CC[C@H]2[C@@H]3C(=O)C[C@@H]4CC(=O)CC[C@]4(C)[C@H]3CC(=O)[C@]12C [Dehydrocholic acid],0.833
16,O=C1CC2(CCCC2)CC(=O)N1CCCCN1CCN(c2ncccn2)CC1 [Buspirone hydrochloride],0.75
17,CC(C)Nc1cccnc1N1CCN(C(=O)c2cc3cc(NS(C)(=O)=O)ccc3[nH]2)CC1 [Delavirdine],0.667

row,Compound,fraction of imaged embryos annotated as normal kidney
1,CC(C)(C(=O)c1cccnc1)c1cccnc1 [Metyrapone],0.9
2,O=C1CCC(N2C(=O)c3ccccc3C2=O)C(=O)N1 (centres undefined) [Thalidomide],0.917
3,C=C1c2c(Cl)ccc(O)c2C(=O)C2=C(O)[C@]3(O)C(=O)C(C(N)=O)=C(O)[C@@H](N(C)C)[C@@H]3[C@@H](O)[C@H]12.O=C(O)c1cc(S(=O)(=O)O)ccc1O [Meclocycline sulfosalicylate],0.917
4,NCCC[C@H](N)CC(=O)N[C@H]1CNC(=O)[C@H]([C@H]2C[C@H](O)NC(N)=N2)NC(=O)/C(=C/NC(N)=O)NC(=O)[C@H](CO)NC(=O)[C@H](CO)NC1=O [Viomycin sulfate],0.833
5,O=C(O)CCC(=O)c1ccc(-c2ccccc2)cc1 [Fenbufen],0.0909
6,C=CCOc1ccccc1OCC(O)CNC(C)C (centres undefined) [Oxprenolol hydrochloride],0.75
7,O=C(O)c1cn(-c2ccc(F)cc2)c2cc(N3CCNCC3)c(F)cc2c1=O [Sarafloxacin],0.455
8,COc1ccc(CC2c3cc(OC)c(OC)cc3CC[N+]2(C)CCC(=O)OCCCCCOC(=O)CC[N+]2(C)CCc3cc(OC)c(OC)cc3C2Cc2ccc(OC)c(OC)c2)cc1OC (centres undefined) [Atracurium besylate],0.917
9,CCOCCn1c(N2CCCN(C)CC2)nc2ccccc21 [Emedastine],0.917
10,Cn1cnc2c1c(=O)[nH]c(=O)n2C [Theobromine],0.667
11,COc1ccc([C@@H]2CC(=O)c3c(O)cc(O[C@@H]4O[C@H](CO[C@@H]5O[C@@H](C)[C@H](O)[C@@H](O)[C@H]5O)[C@@H](O)[C@H](O)[C@H]4O)cc3O2)cc1O [Hesperidin],0.917
12,O=C(OCC(O)CO)c1ccccc1Nc1ccnc2cc(Cl)ccc12 (centres undefined) [Glafenine hydrochloride],0.833
13,COc1ccc(Cl)cc1C(=O)NCCc1ccc(S(=O)(=O)NC(=O)NC2CCCCC2)cc1 [Glibenclamide],0.818
14,CN(C/C=C/C#CC(C)(C)C)Cc1cccc2ccccc12 [Terbinafine],1
15,CN(C)CCOC1=Cc2ccccc2Sc2ccc(Cl)cc21 [Zotepine],0.75
16,CN1CCC(=C2c3ccccc3C=Cc3ccccc32)CC1 [Cyproheptadine hydrochloride],0.667
17,CCn1cc(C(=O)O)c(=O)c2ccc(C)nc21 [Nalidixic acid sodium salt],0.25
